In the library only some 11% were active in any assay of this set; here they are far more common.
HPGD block: inhibitors of human 15-hydroxyprostaglandin dehydrogenase (HPGD); P15428; purified HPGD, NADH fluorescence kinetic, PGE2 substrate; Potency, µM, for inactives: top-dose activity change, negative = inhibition, hits mostly inhibitors; 4.3% of 150,000 active; AID 894; active = well fitted inhibition curve with a large enough effect, not every such curve was filed as active; inconclusive = small, poorly fitted or top-dose-only effect, or another doubt; inactive = no such curve, though single readings can be large or run the other way; also: potency is read from the fitted curve at half-maximal effect; % is scaled to controls: 0 for no effect and ±100 for the full control effect
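20 nM HPGD preincubated 15 min at room temperature with compound in 50 mM Tris-HCl pH 8, 0.01% Tween 20. Started with 1 mM NAD+ and 30 uM prostaglandin E2; NADH fluorescence (360/450 nm) read 5 times over 30-s intervals, last minus first.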
HTT aggregate: mutant huntingtin aggregation inhibition | Potency, µM (series often up to 46.1 µM), without a hit: at the highest dose activity change, negative = inhibition, hits mostly inhibitors | 1.1% of 220,000 active | PC12 HttQ103-GFP aggregates, Acumen cytometry, 40 h | AID 1688; also: potency is read from the fitted curve at half-maximal effect; % is scaled to controls: 0 for no effect and ±100 for the full control effect; nearly all actives have a fitted effect of over 60% in size
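Inducible Q103 Huntingtin exon 1–GFP PC12 line, 1500 cells/well in phenol red free DMEM with 5% equine and 5% calf serum. Tebufenozide 100 nM induced expression; compounds titrated; aggregates quantified by cytometry.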
HTT ATP protect: protects HTT-Q103 PC12 cells, measured by ATP. PC12 HTT-Q103 induced, cytoprotection, ATP luminescence, 40 h. Potency, µM (doses to about 56.4 µM), for the others: cytoprotection (ATP increase), usual class: activators. 0.14% of 230,000 active; also: potency is read from the fitted curve at half-maximal effect; % of control where 0% means no effect; nearly all actives have a fitted effect of over 45% in size
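Readout: ATPlite luminescence (ATP level). Model: stable PC12, inducible Htt exon1 Q103-GFP. Inducer: tebufenozide, 100 nM final. Compounds: dose series. No G418 in medium.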
PNC inhibitor: inhibitors of perinucleolar compartment assembly; PC3M PTB-GFP, PNC prevalence imaging, 16 h; hits give low values; activity change (PNC), negative = inhibition, % at 10 µM; 3.1% of 140,000 active;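 active = readout at or below -70, meaning at least 70% loss of cells showing the perinucleolar compartment, a nuclear body marking cancer cells; inconclusive = readout between -30 and a set limit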;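 also: plate controls were DMSO wells for no effect and camptothecin positive control wells for full effect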
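Compounds are pinned in duplicate onto adhered PC3M cells stably expressing GFP-tagged PTB and incubated 16 h at 37 C. Cells are then fixed, nuclei stained with Hoechst, and PNC-positive cells counted.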
CBFb RUNX1 block: CBF-beta/RUNX1 interaction disruption. Q01196+Q13951. AlphaScreen CBFb-His/RUNX1-biotin binding, biochemical. Potency, µM (top dose mostly 59.8 µM), inactives show at the top dose activity, negative = inhibition, usual class: inhibitors. 230,000 tested, under 10 active; also: % of control where 0% means no effect
Target sequence (Q01196 whole entry, looked up): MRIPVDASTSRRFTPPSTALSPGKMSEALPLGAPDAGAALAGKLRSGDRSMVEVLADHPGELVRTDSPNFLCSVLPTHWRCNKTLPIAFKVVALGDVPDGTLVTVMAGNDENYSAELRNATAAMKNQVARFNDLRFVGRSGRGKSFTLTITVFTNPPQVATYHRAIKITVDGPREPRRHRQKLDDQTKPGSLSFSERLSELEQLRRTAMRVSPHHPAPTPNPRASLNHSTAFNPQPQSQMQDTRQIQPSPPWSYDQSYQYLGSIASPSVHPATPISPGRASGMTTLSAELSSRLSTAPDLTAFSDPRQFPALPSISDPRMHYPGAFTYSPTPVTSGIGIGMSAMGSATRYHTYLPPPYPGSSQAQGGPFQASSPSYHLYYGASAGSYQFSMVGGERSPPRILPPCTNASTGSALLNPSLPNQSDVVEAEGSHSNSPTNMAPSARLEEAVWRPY
Target sequence (Q13951 whole entry, looked up): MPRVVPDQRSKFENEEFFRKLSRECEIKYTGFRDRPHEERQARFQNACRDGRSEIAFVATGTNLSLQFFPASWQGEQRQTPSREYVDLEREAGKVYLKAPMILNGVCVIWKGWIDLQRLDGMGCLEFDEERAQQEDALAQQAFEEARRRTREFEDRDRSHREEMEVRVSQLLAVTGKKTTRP
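CBF-beta (His) and RUNX1 (biotin), 30 nM each; 20 min preassociation; + compound, 15 min; + beads 50 ng each (Ni, streptavidin), 90 min; RT; AlphaScreen read.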
ALDH1A1 block: inhibitors of human aldehyde dehydrogenase 1A1; Purified ALDH1A1, NADH fluorescence, propionaldehyde substrate; Potency, µM (highest dose often 75.3 µM), for the others: at the top dose activity, negative = inhibition, most hits filed as inhibitors; 7.3% of 220,000 active; active = well fitted inhibition curve with a large enough effect, not every such curve was filed as active; inconclusive = small, poorly fitted or top-dose-only effect, or another doubt; inactive = no such curve, though single readings can be large or run the other way;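 also: potency is read from the fitted curve at half-maximal effect; plate controls were no enzyme wells and a reference inhibitor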
* = called active by the depositor; ! = a repeat was not active; [ ] = remark or other dose. Unless noted, calls follow the shape of the dose curve; as a rule, active = well fitted curve in the direction sought with a large enough effect; inconclusive = small, poorly fitted or top-dose-only effect, or another doubt; inactive = no such curve, though single readings can be large; an effect the other way counts as inactive or inconclusive.

What do the screens show for `CC(=O)Nc1ccccc1-c1nc2ccc(C(=O)N3CCN(c4ccccc4)CC3)cc2[nH]c1=O`?
HPGD block: inconclusive; HTT aggregate: -4%; HTT ATP protect: -2%; PNC inhibitor: 143; CBFb RUNX1 block: 9%; ALDH1A1 block: 28µM*

Results for COC(=O)CN(C#N)c1nc(N(C)C)nc(N(C)C)n1 ?
HTT aggregate: -13%; HTT ATP protect: -9%; CBFb RUNX1 block: -2%; ALDH1A1 block: -2%

What do the screens show for `CCNc1nc(NC(C)C)nc(N(C#N)CCOc2ccccc2)n1`?
HPGD block: -8%; HTT aggregate: 22µM*; HTT ATP protect: -8%; PNC inhibitor: 8; CBFb RUNX1 block: 5%; ALDH1A1 block: -1%

How did COc1ccc(C2CC(c3c(O)cc(C)oc3=O)=NCCS2)c(OC)c1 (configuration not stated) do in these assays?
HPGD block: 16µM*; HTT aggregate: inconclusive; HTT ATP protect: -116%; PNC inhibitor: -114*; CBFb RUNX1 block: inconclusive; ALDH1A1 block: inconclusive

What do the screens show for `Cc1ccc(-n2c(SCC(=O)Nc3ccc4c(c3)OCO4)nnc2-c2cccs2)cc1`?
HPGD block: -30%; HTT aggregate: 2%; HTT ATP protect: 18%[10 µM]; PNC inhibitor: 15; CBFb RUNX1 block: 0%; ALDH1A1 block: -3%

Results for O=C(NC(=S)NCc1ccco1)c1ccccc1 ?
HTT aggregate: 28%[9.22 µM]; HTT ATP protect: -4%[10 µM]; CBFb RUNX1 block: -2%; ALDH1A1 block: -9%

What do the screens show for `CC(C)CN1CCC2(CC1)CCN(C(=O)c1cccc(F)c1)CC2`?
HPGD block: -23%; HTT ATP protect: 18%; ALDH1A1 block: 2%

Results for COC(=O)C1=C(C)N(Cc2ccccc2)[C@]23O[C@](C(=O)OC)(C(=O)N2C1c1ccccc1)C(c1ccccc1)C3C(=O)c1ccccc1 (some centres not stated) ?
HTT ATP protect: inconclusive; CBFb RUNX1 block: 14%[13.1 µM]; ALDH1A1 block: 5%[13.5 µM]

What do the screens show for `CC(C)CN1CC2(CCN(S(=O)(=O)c3ccccc3)CC2)C1`?
HPGD block: -8%; HTT ATP protect: 25%; ALDH1A1 block: 3%

How did CCC(/C=N/NC(=O)CCCCC(=O)N/N=C/C(CC)CC)CC do in these assays?
HPGD block: 1%; HTT aggregate: 1%; HTT ATP protect: 14%[0.074 µM]; PNC inhibitor: 3; CBFb RUNX1 block: 4%; ALDH1A1 block: 10%

What do the screens show for `CCn1ccc(C(=O)Nc2ccccc2SC)n1`?
HTT aggregate: 17%; CBFb RUNX1 block: 13%; ALDH1A1 block: -9%

What do the screens show for `COc1ccc(C(=O)c2ccccc2)c(O)c1`?
HPGD block: 16µM*!; HTT aggregate: 11µM*!; HTT ATP protect: -34%[10 µM]; PNC inhibitor: -16; CBFb RUNX1 block: -4%; ALDH1A1 block: 32µM*!

How did Cc1nn(Cc2c(Cl)cccc2Cl)c(Cl)c1/C=N/NC(=O)c1cccnc1 do in these assays?
HPGD block: -23%; HTT aggregate: -10%; HTT ATP protect: 20%[10 µM]; PNC inhibitor: 3; CBFb RUNX1 block: 14%; ALDH1A1 block: -15%

How did Cc1ccc(-c2csc(NC(=O)CCNC(=O)c3ccccc3Cl)n2)cc1 do in these assays?
HPGD block: -29%; HTT aggregate: -3%; HTT ATP protect: 15%[10 µM]; PNC inhibitor: inconclusive; CBFb RUNX1 block: -8%; ALDH1A1 block: -16%

What do the screens show for `Cn1c(SCC(=O)c2ccc3c(c2)OCO3)nnc1-c1ccccn1`?
HPGD block: -9%; HTT aggregate: inconclusive; HTT ATP protect: -13%; PNC inhibitor: -9; CBFb RUNX1 block: -8%; ALDH1A1 block: 3%

How did O=C(O)c1ccc(Cl)c(S(=O)(=O)Nc2ccc3cn[nH]c3c2)c1 do in these assays?
HTT aggregate: 8%; HTT ATP protect: -40%; CBFb RUNX1 block: inconclusive; ALDH1A1 block: 22µM*
